The record followed here is paper PMC7862700, “An all-to-all approach to the identification of sequence-specific readers for epigenetic DNA modifications on cytosine”.

What all share (test): DAPPL (digital affinity profiling via proximity ligation, sequencing); 10 mM Tris-HCl pH 7.5, 50 mM NaCl, 1 mM DTT, 4% glycerol, room temperature, 30 min; GST-TFs on glutathione beads, 16-mer random dsDNA library, 0.1% formaldehyde crosslink after washing; high values mean tight binding
Common to all, as to settings: protein: recombinant; tags: N-terminal GST; dsDNA, one strand shown

One assay addresses T1, ERF (Homo sapiens, UniProt P50548 1-548).
T1 sequence: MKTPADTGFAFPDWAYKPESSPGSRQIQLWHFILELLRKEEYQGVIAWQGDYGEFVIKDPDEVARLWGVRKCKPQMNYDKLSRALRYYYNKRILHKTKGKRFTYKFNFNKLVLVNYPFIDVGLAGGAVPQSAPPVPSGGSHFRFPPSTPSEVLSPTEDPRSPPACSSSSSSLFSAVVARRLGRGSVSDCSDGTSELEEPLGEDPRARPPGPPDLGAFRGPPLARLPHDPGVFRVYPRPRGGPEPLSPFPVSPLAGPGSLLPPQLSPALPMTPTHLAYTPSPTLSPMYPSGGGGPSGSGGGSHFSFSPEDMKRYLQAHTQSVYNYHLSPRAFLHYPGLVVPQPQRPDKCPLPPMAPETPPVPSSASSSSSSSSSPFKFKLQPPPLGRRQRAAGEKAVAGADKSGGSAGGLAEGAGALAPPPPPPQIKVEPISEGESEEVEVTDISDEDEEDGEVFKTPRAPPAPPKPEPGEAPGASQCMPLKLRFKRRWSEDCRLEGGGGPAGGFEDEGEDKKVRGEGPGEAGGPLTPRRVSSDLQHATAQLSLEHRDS
In short, it runs like this:
(§1)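 Pools of DNA-barcoded human transcription factors, expressed in yeast as GST fusions on glutathione beads and combined with a tag-only sample, were incubated with 200 nmole of a 16-mer random double-stranded DNA library. Incubation took 30 min at room temperature in Tris/NaCl/DTT/glycerol buffer and was followed by washing, 0.1% formaldehyde crosslinking, proximity ligation (BsaI/T4 ligase, 1 h, 37 °C), PCR amplification and sequencing on an Illumina NextSeq500. Binding signal is the ratio of a hexamer's read frequency for a factor to its frequency for the tag-only sample.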

In another assay the target is T2, ETV3L (Homo sapiens, UniProt Q6ZN32 1-361).
T2 sequence: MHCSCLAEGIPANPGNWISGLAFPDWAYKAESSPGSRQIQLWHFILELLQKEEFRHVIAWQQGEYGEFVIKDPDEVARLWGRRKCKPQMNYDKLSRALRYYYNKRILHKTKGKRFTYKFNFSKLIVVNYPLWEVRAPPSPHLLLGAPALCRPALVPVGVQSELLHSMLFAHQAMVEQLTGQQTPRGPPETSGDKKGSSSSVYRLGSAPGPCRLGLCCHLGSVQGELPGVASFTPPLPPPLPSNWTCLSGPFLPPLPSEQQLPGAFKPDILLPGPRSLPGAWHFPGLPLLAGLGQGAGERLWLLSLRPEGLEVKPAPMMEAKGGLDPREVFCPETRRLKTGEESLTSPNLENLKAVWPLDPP
In short, it runs like this: as §1

The next assay has as its target T3, ETS2 (Homo sapiens, UniProt P15036 1-469).
T3 sequence: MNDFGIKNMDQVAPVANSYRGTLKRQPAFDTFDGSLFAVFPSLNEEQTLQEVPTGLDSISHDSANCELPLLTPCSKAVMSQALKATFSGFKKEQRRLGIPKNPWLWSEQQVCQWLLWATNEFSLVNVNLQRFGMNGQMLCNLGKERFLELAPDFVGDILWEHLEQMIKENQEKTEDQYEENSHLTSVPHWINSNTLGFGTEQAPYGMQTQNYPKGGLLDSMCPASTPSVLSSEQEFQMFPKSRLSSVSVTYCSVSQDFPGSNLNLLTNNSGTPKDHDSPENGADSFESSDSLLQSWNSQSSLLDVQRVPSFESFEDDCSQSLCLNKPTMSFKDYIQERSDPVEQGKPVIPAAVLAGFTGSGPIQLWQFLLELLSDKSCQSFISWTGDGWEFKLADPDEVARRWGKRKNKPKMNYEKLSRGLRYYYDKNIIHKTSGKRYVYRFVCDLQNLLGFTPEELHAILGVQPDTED
In short, it runs like this:
as §1

For the next assay, the target named is T4, SPDEF (Homo sapiens, UniProt O95238 1-335).
T4 sequence: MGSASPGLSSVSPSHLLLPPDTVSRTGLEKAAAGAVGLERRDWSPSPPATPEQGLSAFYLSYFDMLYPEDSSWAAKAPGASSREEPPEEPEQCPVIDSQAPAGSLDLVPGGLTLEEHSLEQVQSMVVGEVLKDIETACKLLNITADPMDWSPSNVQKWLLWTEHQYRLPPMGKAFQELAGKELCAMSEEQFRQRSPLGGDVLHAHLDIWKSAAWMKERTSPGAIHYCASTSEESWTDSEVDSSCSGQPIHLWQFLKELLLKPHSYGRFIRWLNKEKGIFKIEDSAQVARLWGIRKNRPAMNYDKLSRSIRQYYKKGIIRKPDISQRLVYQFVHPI
In short, it runs like this:
as §1

For another assay, the target named is T5, ETV7 (Homo sapiens, UniProt Q9Y603 1-341).
T5 sequence: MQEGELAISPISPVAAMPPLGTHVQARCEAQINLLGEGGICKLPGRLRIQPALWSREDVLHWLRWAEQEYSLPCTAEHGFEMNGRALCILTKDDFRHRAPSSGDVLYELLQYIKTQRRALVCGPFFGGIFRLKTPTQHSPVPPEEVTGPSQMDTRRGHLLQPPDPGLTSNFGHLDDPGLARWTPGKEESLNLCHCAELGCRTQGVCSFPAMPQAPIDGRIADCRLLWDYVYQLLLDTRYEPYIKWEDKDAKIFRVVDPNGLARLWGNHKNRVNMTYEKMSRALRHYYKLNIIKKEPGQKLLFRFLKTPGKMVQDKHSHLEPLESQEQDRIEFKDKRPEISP
In short, it runs like this:
as §1

A further assay has as its target T6, ELF5 (Homo sapiens, UniProt Q9UKW6-2 1-255).
T6 sequence: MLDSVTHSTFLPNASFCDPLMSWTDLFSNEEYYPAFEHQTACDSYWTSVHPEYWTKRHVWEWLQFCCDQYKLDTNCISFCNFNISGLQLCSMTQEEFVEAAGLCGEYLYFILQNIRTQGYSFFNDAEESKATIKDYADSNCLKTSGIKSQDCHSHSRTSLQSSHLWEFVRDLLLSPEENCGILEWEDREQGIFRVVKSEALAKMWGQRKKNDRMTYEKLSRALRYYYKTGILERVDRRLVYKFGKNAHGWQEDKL
The method, boiled down:
as §1

A further assay addresses T7, ETV3 (Homo sapiens, UniProt P41162-2 1-143).
T7 sequence: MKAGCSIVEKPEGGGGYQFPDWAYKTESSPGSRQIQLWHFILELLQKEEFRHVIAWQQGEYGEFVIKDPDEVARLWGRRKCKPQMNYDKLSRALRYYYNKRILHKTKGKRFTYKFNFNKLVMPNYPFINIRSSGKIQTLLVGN
In short, it runs like this: as §1

The next assay has as its target ETV6 (Homo sapiens, UniProt P41212 1-452). In short, it runs like this:
as §1

Chain of ETV6 (P41212 whole entry): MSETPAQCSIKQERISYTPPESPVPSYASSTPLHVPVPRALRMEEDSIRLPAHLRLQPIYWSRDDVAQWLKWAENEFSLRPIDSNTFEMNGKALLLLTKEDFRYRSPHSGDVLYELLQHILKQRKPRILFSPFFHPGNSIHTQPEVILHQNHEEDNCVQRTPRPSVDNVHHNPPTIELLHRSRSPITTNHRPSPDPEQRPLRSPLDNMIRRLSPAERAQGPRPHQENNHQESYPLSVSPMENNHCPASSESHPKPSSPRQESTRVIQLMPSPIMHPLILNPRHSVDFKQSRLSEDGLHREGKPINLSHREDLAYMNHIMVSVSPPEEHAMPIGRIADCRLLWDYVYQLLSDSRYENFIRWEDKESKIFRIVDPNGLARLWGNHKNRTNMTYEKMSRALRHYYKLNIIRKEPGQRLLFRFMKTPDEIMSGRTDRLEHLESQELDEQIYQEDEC

As to CGGAAG, the binding signal in the assay with ERF was 2.46 fold enrichment (6-mer frequency, TF over GST control); in the assay with ETV3L it was 2.71 fold enrichment (6-mer frequency, TF over GST control); with ETS2, 3.01 fold enrichment (6-mer frequency, TF over GST control); with SPDEF, 3.02 fold enrichment (6-mer frequency, TF over GST control); with ETV7, 2.8 fold enrichment (6-mer frequency, TF over GST control); in the assay with ELF5 it was 3.37 fold enrichment (6-mer frequency, TF over GST control). Moreover, the binding signal with ETV3 is 3.28 fold enrichment (6-mer frequency, TF over GST control); with ETV6, 3.4 fold enrichment (6-mer frequency, TF over GST control).

For the sequence CTGACA, the binding signal with ERF was 1.21 fold enrichment (6-mer frequency, TF over GST control); in the assay with ETV3L, 1.34 fold enrichment (6-mer frequency, TF over GST control); with ETS2, 1.22 fold enrichment (6-mer frequency, TF over GST control); with SPDEF it was 1.24 fold enrichment (6-mer frequency, TF over GST control); with ETV7, 1.37 fold enrichment (6-mer frequency, TF over GST control); with ELF5, 1.26 fold enrichment (6-mer frequency, TF over GST control). Also, the binding signal in the assay with ETV3 was 1.24 fold enrichment (6-mer frequency, TF over GST control); in the assay with ETV6, 1.24 fold enrichment (6-mer frequency, TF over GST control).

On to CTATTA, for which the binding signal was 1.08 fold enrichment (6-mer frequency, TF over GST control) with ERF; 1.11 fold enrichment (6-mer frequency, TF over GST control) with ETV3L; 1.14 fold enrichment (6-mer frequency, TF over GST control) in the assay with ETS2; 1.07 fold enrichment (6-mer frequency, TF over GST control) in the assay with SPDEF; 1.07 fold enrichment (6-mer frequency, TF over GST control) with ETV7; 1.1 fold enrichment (6-mer frequency, TF over GST control) with ELF5. Moreover, the binding signal is 1.05 fold enrichment (6-mer frequency, TF over GST control) in the assay with ETV3 and 1.14 fold enrichment (6-mer frequency, TF over GST control) in the assay with ETV6.

In the case of CCTCAC, the binding signal with ERF is 1.09 fold enrichment (6-mer frequency, TF over GST control); with ETV3L, 1.19 fold enrichment (6-mer frequency, TF over GST control); in the assay with ETS2, 1.19 fold enrichment (6-mer frequency, TF over GST control); with SPDEF, 1.24 fold enrichment (6-mer frequency, TF over GST control); in the assay with ETV7 it was 1.15 fold enrichment (6-mer frequency, TF over GST control); with ELF5, 1.22 fold enrichment (6-mer frequency, TF over GST control). The binding signal with ETV3 is 1.12 fold enrichment (6-mer frequency, TF over GST control); in the assay with ETV6 it was 1.07 fold enrichment (6-mer frequency, TF over GST control).

Regarding GTCTTA, the binding signal in the assay with ERF is 1.12 fold enrichment (6-mer frequency, TF over GST control); with ETV3L, 1.21 fold enrichment (6-mer frequency, TF over GST control); in the assay with ETS2, 1.16 fold enrichment (6-mer frequency, TF over GST control); with SPDEF, 1.17 fold enrichment (6-mer frequency, TF over GST control); with ETV7, 1.21 fold enrichment (6-mer frequency, TF over GST control); in the assay with ELF5 it was 1.18 fold enrichment (6-mer frequency, TF over GST control). Moreover, the binding signal was 1.23 fold enrichment (6-mer frequency, TF over GST control) with ETV3 and 1.11 fold enrichment (6-mer frequency, TF over GST control) with ETV6.

As to CCTTCA, the binding signal is 1.42 fold enrichment (6-mer frequency, TF over GST control) in the assay with ERF; 1.21 fold enrichment (6-mer frequency, TF over GST control) with ETV3L; 1.38 fold enrichment (6-mer frequency, TF over GST control) with ETS2; 1.48 fold enrichment (6-mer frequency, TF over GST control) with SPDEF; 1.26 fold enrichment (6-mer frequency, TF over GST control) with ETV7; 1.56 fold enrichment (6-mer frequency, TF over GST control) with ELF5. For the same sequence, the binding signal is 1.46 fold enrichment (6-mer frequency, TF over GST control) with ETV3 and 1.5 fold enrichment (6-mer frequency, TF over GST control) with ETV6.

As for GTTCCC, the binding signal is 1.31 fold enrichment (6-mer frequency, TF over GST control) with ERF; 1.22 fold enrichment (6-mer frequency, TF over GST control) with ETV3L; 1.28 fold enrichment (6-mer frequency, TF over GST control) with ETS2; 1.29 fold enrichment (6-mer frequency, TF over GST control) with SPDEF; 1.3 fold enrichment (6-mer frequency, TF over GST control) with ETV7; 1.48 fold enrichment (6-mer frequency, TF over GST control) in the assay with ELF5. The binding signal with ETV3 is 1.31 fold enrichment (6-mer frequency, TF over GST control); with ETV6 it was 1.28 fold enrichment (6-mer frequency, TF over GST control).

Take CTTTCA: the binding signal with ERF was 1.44 fold enrichment (6-mer frequency, TF over GST control); with ETV3L, 1.38 fold enrichment (6-mer frequency, TF over GST control); with ETS2, 1.31 fold enrichment (6-mer frequency, TF over GST control); in the assay with SPDEF, 1.26 fold enrichment (6-mer frequency, TF over GST control); in the assay with ETV7, 1.33 fold enrichment (6-mer frequency, TF over GST control); with ELF5, 1.4 fold enrichment (6-mer frequency, TF over GST control). In addition, the binding signal with ETV3 is 1.39 fold enrichment (6-mer frequency, TF over GST control); in the assay with ETV6, 1.24 fold enrichment (6-mer frequency, TF over GST control).

For the sequence CCGCGC, the binding signal with ERF was 1.23 fold enrichment (6-mer frequency, TF over GST control); with ETV3L, 1.08 fold enrichment (6-mer frequency, TF over GST control); in the assay with ETS2, 1.21 fold enrichment (6-mer frequency, TF over GST control); in the assay with SPDEF, 1.17 fold enrichment (6-mer frequency, TF over GST control); with ETV7 it was 1.06 fold enrichment (6-mer frequency, TF over GST control); with ELF5, 1.18 fold enrichment (6-mer frequency, TF over GST control). The binding signal with ETV3 was 1.19 fold enrichment (6-mer frequency, TF over GST control); with ETV6 it was 1.15 fold enrichment (6-mer frequency, TF over GST control).
